This is part of a sample that, as a whole, favours compounds with a hit. Of some 83,000 tested, about 20% had one in any assay.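 Interpretation: 100, growth as untreated; towards 0, rising growth inhibition; 0, no net growth; 0 to -100, cell death. Compounds scoring below 10 were considered active.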 Calls of active or inactive are those of the source.
Key:
Assay in all cases: NCI-60 one-dose screen, 48 h (100 = growth as untreated, 0 = no growth, -100 = all killed)
Settings in all cases: 10 µM unless noted
SR leukemia = tested on: SR leukemia
RPMI-8226 leukemia = tested on: RPMI-8226 leukemia
OVCAR-8 ovarian = tested on: OVCAR-8 ovarian
OVCAR-5 ovarian = tested on: OVCAR-5 ovarian
OVCAR-4 ovarian = tested on: OVCAR-4 ovarian
SK-OV-3 ovarian = tested on: SK-OV-3 ovarian
IGROV1 ovarian = tested on: IGROV1 ovarian
OVCAR-3 ovarian = tested on: OVCAR-3 ovarian
HS 578T breast = tested on: HS 578T breast
NCI/ADR-RES ovarian = tested on: NCI/ADR-RES ovarian
T-47D breast = tested on: T-47D breast
BT-549 breast = tested on: BT-549 breast
MDA-MB-435 melanoma = tested on: MDA-MB-435 melanoma
SW-620 colon = tested on: SW-620 colon
MCF7 breast = tested on: MCF7 breast
HCT-116 colon = tested on: HCT-116 colon
HCC-2998 colon = tested on: HCC-2998 colon
KM12 colon = tested on: KM12 colon

Measured: growth

CCOc1ccc(NC(=O)CSc2oc(-c3ccccc3)nc2S(=O)(=O)c2ccc(C)cc2)cc1
inactive: SR leukemia 41.3% | RPMI-8226 leukemia 71.3% | OVCAR-8 ovarian 40.2% | OVCAR-5 ovarian 101% | OVCAR-4 ovarian 51.1% | SK-OV-3 ovarian 83.3% | IGROV1 ovarian 95% | OVCAR-3 ovarian 56.8% | HS 578T breast 59.9% | NCI/ADR-RES ovarian 58.9% | T-47D breast 57.4% | BT-549 breast 94% | MDA-MB-435 melanoma 87.4% | SW-620 colon 74.3% | MCF7 breast 61.9% | HCT-116 colon 23.8% | HCC-2998 colon 82.6% | KM12 colon 65.4%

CSc1nc2ncc([N+](=O)[O-])c(=O)n2[nH]1
inactive: SR leukemia 107% | RPMI-8226 leukemia 107% | OVCAR-8 ovarian 104% | OVCAR-5 ovarian 106% | OVCAR-4 ovarian 102% | SK-OV-3 ovarian 113% | IGROV1 ovarian 105% | OVCAR-3 ovarian 113% | HS 578T breast 103% | NCI/ADR-RES ovarian 101% | T-47D breast 99.8% | BT-549 breast 104% | MDA-MB-435 melanoma 100% | SW-620 colon 101% | MCF7 breast 96.5% | HCT-116 colon 105% | HCC-2998 colon 107% | KM12 colon 103%

CN(c1cc2ncc(=O)[nH]c2cc1NC(N)=NCc1ccc(Cl)cc1)C1CCCCC1
active: SR leukemia -22.7% | RPMI-8226 leukemia 8.99% | SW-620 colon 6.15% | MCF7 breast -44.2% | HCC-2998 colon -10.5%
inactive: OVCAR-8 ovarian 70.4% | OVCAR-5 ovarian 73.2% | OVCAR-4 ovarian 72.7% | SK-OV-3 ovarian 84.7% | IGROV1 ovarian 61.6% | OVCAR-3 ovarian 82.3% | HS 578T breast 64.2% | NCI/ADR-RES ovarian 115% | T-47D breast 47.6% | BT-549 breast 82% | MDA-MB-435 melanoma 40.2% | HCT-116 colon 24.9% | KM12 colon 28.7%

Cc1ccc2c(c1)=C/C(=C\c1cc(-c3ccccc3)oc1O)C(=O)N=2
inactive: SR leukemia 101% | RPMI-8226 leukemia 94.2% | OVCAR-8 ovarian 104% | OVCAR-5 ovarian 97.9% | OVCAR-4 ovarian 105% | SK-OV-3 ovarian 111% | IGROV1 ovarian 111% | OVCAR-3 ovarian 96.5% | HS 578T breast 106% | NCI/ADR-RES ovarian 98.4% | T-47D breast 97.7% | BT-549 breast 94.3% | MDA-MB-435 melanoma 110% | SW-620 colon 107% | MCF7 breast 89.2% | HCT-116 colon 93.1% | HCC-2998 colon 115% | KM12 colon 100%

CCOC(=O)Cc1cnc(N/N=C(\C)c2cc3ccccc3o2)s1
inactive: SR leukemia 106% | RPMI-8226 leukemia 98.6% | OVCAR-8 ovarian 94% | OVCAR-5 ovarian 99.7% | OVCAR-4 ovarian 93.5% | SK-OV-3 ovarian 92.1% | IGROV1 ovarian 87.4% | OVCAR-3 ovarian 107% | HS 578T breast 100% | NCI/ADR-RES ovarian 103% | T-47D breast 70.5% | BT-549 breast 109% | MDA-MB-435 melanoma 108% | SW-620 colon 96.9% | MCF7 breast 81.3% | HCT-116 colon 96.4% | HCC-2998 colon 105% | KM12 colon 96.3%

CC1OC(n2c3ccccc3c3c4c(c5c6ccccc6[nH]c5c32)C(=O)N(CCN2CCCC2)C4=O)CC(O)C1O (stereo unspecified)
active: SR leukemia -2.62% | RPMI-8226 leukemia 5.56% | MCF7 breast 9.93%
inactive: OVCAR-8 ovarian 53.1% | OVCAR-5 ovarian 78.1% | OVCAR-4 ovarian 22.9% | SK-OV-3 ovarian 32.1% | IGROV1 ovarian 48.9% | OVCAR-3 ovarian 60.2% | HS 578T breast 58.2% | NCI/ADR-RES ovarian 54.1% | T-47D breast 51.9% | BT-549 breast 65.6% | MDA-MB-435 melanoma 41.8% | SW-620 colon 17.7% | HCT-116 colon 25.8% | HCC-2998 colon 22% | KM12 colon 26.3%

Nc1ncnc2c1C(c1ccc(Br)cc1)c1sc3c(F)cccc3c1O2 (stereo unspecified)
inactive: SR leukemia 85.6% | RPMI-8226 leukemia 100% | OVCAR-8 ovarian 101% | OVCAR-5 ovarian 99.8% | OVCAR-4 ovarian 87.4% | SK-OV-3 ovarian 102% | IGROV1 ovarian 81.6% | OVCAR-3 ovarian 103% | HS 578T breast 94.8% | NCI/ADR-RES ovarian 96.1% | T-47D breast 74.9% | BT-549 breast 100% | MDA-MB-435 melanoma 107% | SW-620 colon 94.5% | MCF7 breast 55.9% | HCT-116 colon 95% | HCC-2998 colon 120% | KM12 colon 91.8%

CCOC(=O)c1nn(-c2ccc(S(N)(=O)=O)cc2)c2nc(C)cc(=O)n12
inactive: SR leukemia 104% | RPMI-8226 leukemia 103% | OVCAR-8 ovarian 105% | OVCAR-5 ovarian 117% | OVCAR-4 ovarian 102% | SK-OV-3 ovarian 105% | IGROV1 ovarian 98.7% | OVCAR-3 ovarian 110% | HS 578T breast 103% | NCI/ADR-RES ovarian 103% | T-47D breast 106% | BT-549 breast 106% | MDA-MB-435 melanoma 105% | SW-620 colon 106% | MCF7 breast 92.4% | HCT-116 colon 106% | HCC-2998 colon 109% | KM12 colon 102%

CC(C)c1ccc(C(=O)Nc2nc3ccc(O)c(CN(C)C)c3s2)cc1
inactive: SR leukemia 32.9% | RPMI-8226 leukemia 70.1% | OVCAR-8 ovarian 82.8% | OVCAR-5 ovarian 70.1% | OVCAR-4 ovarian 74.4% | SK-OV-3 ovarian 90.8% | IGROV1 ovarian 80.7% | OVCAR-3 ovarian 91.3% | HS 578T breast 86.8% | NCI/ADR-RES ovarian 87.8% | T-47D breast 77.8% | BT-549 breast 73.6% | MDA-MB-435 melanoma 55.4% | SW-620 colon 36.2% | MCF7 breast 80.5% | HCT-116 colon 47.3% | HCC-2998 colon 63.7% | KM12 colon 36%

COc1ccc(/C=C/C(=O)c2ccc(Nc3ccnc4cc(Cl)ccc34)cc2)cc1
inactive: OVCAR-8 ovarian 97.9% | OVCAR-5 ovarian 89.2% | OVCAR-4 ovarian 96.6% | SK-OV-3 ovarian 111% | IGROV1 ovarian 93.7% | OVCAR-3 ovarian 118% | HS 578T breast 106% | NCI/ADR-RES ovarian 83.6% | T-47D breast 83.1% | BT-549 breast 101% | MDA-MB-435 melanoma 85.6% | SW-620 colon 93.7% | MCF7 breast 76.2% | HCT-116 colon 34% | HCC-2998 colon 58.7% | KM12 colon 154%
active: SR leukemia -72.4% | RPMI-8226 leukemia -32%

Nc1n[nH]c2cccc(C#Cc3cccc(C(=O)Nc4cc(C(F)(F)F)cc(C(F)(F)F)c4)c3)c12
inactive: SR leukemia 49.7% | RPMI-8226 leukemia 52.6% | OVCAR-8 ovarian 82.9% | OVCAR-5 ovarian 75.9% | OVCAR-4 ovarian 85.4% | SK-OV-3 ovarian 109% | IGROV1 ovarian 45.7% | OVCAR-3 ovarian 90.6% | HS 578T breast 54.9% | NCI/ADR-RES ovarian 74.2% | T-47D breast 73.9% | BT-549 breast 98.6% | MDA-MB-435 melanoma 47.6% | SW-620 colon 78.6% | MCF7 breast 65.5% | HCT-116 colon 35.3% | HCC-2998 colon 80.3% | KM12 colon 43.9%

Clc1ccc2c(c1)C(c1c[nH]c3ccccc13)(c1c[nH]c3ccccc13)CCO2
inactive: SR leukemia 63.8% | RPMI-8226 leukemia 42.3% | OVCAR-8 ovarian 58.6% | OVCAR-5 ovarian 96% | OVCAR-4 ovarian 73.3% | SK-OV-3 ovarian 39.6% | IGROV1 ovarian 85.8% | OVCAR-3 ovarian 81.2% | HS 578T breast 76.6% | NCI/ADR-RES ovarian 92.2% | BT-549 breast 77.2% | MDA-MB-435 melanoma 94.9% | SW-620 colon 87.4% | MCF7 breast 103% | HCT-116 colon 56.5% | HCC-2998 colon 112% | KM12 colon 78.2%
active: T-47D breast -3.57%

COc1cc(-c2csc(NC(=O)c3ccc(N4CCOCC4)c(C(F)(F)F)c3)n2)cc(OC)c1OC
inactive: SR leukemia 23.3% | OVCAR-5 ovarian 83.9% | OVCAR-4 ovarian 23.1% | SK-OV-3 ovarian 74.5% | IGROV1 ovarian 29.5% | OVCAR-3 ovarian 38.3% | HS 578T breast 60% | MDA-MB-435 melanoma 35.1% | SW-620 colon 48.9% | MCF7 breast 19.2% | HCT-116 colon 16% | HCC-2998 colon 60.2% | KM12 colon 16.9%
active: RPMI-8226 leukemia 6.74% | OVCAR-8 ovarian 2.22% | NCI/ADR-RES ovarian 3.62% | T-47D breast -5.81% | BT-549 breast -7.47%

COc1ccc(/C=C(\C#N)n2nnc3cc(Cl)ccc32)cc1
inactive: SR leukemia 19% | OVCAR-8 ovarian 12.6% | OVCAR-4 ovarian 25.5% | SK-OV-3 ovarian 44.4% | T-47D breast 17.2%
active: RPMI-8226 leukemia 8.04% | OVCAR-5 ovarian -33.7% | IGROV1 ovarian 3.88% | OVCAR-3 ovarian -35.8% | HS 578T breast -8.59% | NCI/ADR-RES ovarian -11.6% | BT-549 breast -1.84% | MDA-MB-435 melanoma -61.6% | SW-620 colon 8.09% | MCF7 breast 1.74% | HCT-116 colon -9.51% | HCC-2998 colon -30.2% | KM12 colon 5.89%

O=c1c2cnn(-c3ccccc3)c2n2c(CN3CCOCC3)nnc2n1-c1ccccc1
inactive: SR leukemia 104% | RPMI-8226 leukemia 102% | OVCAR-8 ovarian 100% | OVCAR-5 ovarian 114% | OVCAR-4 ovarian 104% | SK-OV-3 ovarian 88.2% | IGROV1 ovarian 109% | OVCAR-3 ovarian 105% | HS 578T breast 107% | NCI/ADR-RES ovarian 98.8% | T-47D breast 81.9% | BT-549 breast 75.2% | MDA-MB-435 melanoma 112% | SW-620 colon 110% | MCF7 breast 99.3% | HCT-116 colon 78.8% | HCC-2998 colon 104% | KM12 colon 101%

CCOC(=O)c1c(NC(=O)c2cccc(C(F)(F)F)c2)sc2c(CN(C)C)c(O)ccc12
active: SR leukemia -2.46% | RPMI-8226 leukemia -17.3% | MDA-MB-435 melanoma -22.6% | SW-620 colon -6.39% | HCC-2998 colon -64.2%
inactive: OVCAR-8 ovarian 82.1% | OVCAR-5 ovarian 89.5% | OVCAR-4 ovarian 91.1% | SK-OV-3 ovarian 101% | IGROV1 ovarian 83.1% | OVCAR-3 ovarian 98.5% | HS 578T breast 89.8% | NCI/ADR-RES ovarian 79% | T-47D breast 70.3% | BT-549 breast 96.3% | MCF7 breast 26.3% | HCT-116 colon 33.7% | KM12 colon 79.4%

CC(C)c1ccc(C(=O)Nc2sc3c(c2C(N)=O)CCC(=O)C3)cc1
active: SR leukemia 0.332% | RPMI-8226 leukemia -37.1% | OVCAR-5 ovarian 8.42% | OVCAR-4 ovarian -85.4% | IGROV1 ovarian 9.75% | OVCAR-3 ovarian -35.7% | HS 578T breast -4.09% | NCI/ADR-RES ovarian 1.35% | T-47D breast -15.8% | BT-549 breast -21.9% | MDA-MB-435 melanoma -11% | SW-620 colon -43.4% | MCF7 breast 5.13% | HCT-116 colon -41.1% | KM12 colon 1.39%
inactive: OVCAR-8 ovarian 11% | SK-OV-3 ovarian 25.8% | HCC-2998 colon 14.9%

From PubChem BioAssay (NCI)
